Sampled rows, rich in hits. Any-hit rate of the full collection: about 9.4%.
FLuc modulator: inhibits or activates purified firefly luciferase, miR-21 counter-screen | P08659 | purified FLuc, Km substrates, luminescence inhibition | Potency, µM (doses to about 57.5 µM), without a hit: top-dose activity change, negative = inhibition, usual class: inhibitors | 360,000 compounds, 6.9% hits;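 further: plate controls were vehicle for no effect and reference inhibitor for full effect; nearly all actives have a fitted effect of over 55% in size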
Target sequence (P08659 whole entry, looked up): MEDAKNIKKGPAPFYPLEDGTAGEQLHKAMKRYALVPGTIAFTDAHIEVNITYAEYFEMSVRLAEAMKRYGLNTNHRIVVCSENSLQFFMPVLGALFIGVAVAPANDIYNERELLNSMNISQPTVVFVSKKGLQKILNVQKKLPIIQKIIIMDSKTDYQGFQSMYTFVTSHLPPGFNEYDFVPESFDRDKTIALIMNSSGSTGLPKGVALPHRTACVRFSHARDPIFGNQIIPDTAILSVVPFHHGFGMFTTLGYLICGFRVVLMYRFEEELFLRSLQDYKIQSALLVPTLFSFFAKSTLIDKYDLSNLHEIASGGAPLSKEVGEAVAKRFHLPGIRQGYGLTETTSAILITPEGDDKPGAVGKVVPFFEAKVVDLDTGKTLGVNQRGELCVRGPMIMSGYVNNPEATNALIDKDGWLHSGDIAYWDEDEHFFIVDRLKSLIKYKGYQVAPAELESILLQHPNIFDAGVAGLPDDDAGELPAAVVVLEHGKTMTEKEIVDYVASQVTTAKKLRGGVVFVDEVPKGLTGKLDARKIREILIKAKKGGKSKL
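Purified P. pyralis luciferase, 10 nM final, with Km-level 10 uM D-luciferin and 10 uM ATP in 50 mM Tris acetate pH 7.5, 10 mM Mg acetate, 0.01% Tween-20, 0.05% BSA; 6-point qHTS titration about 60 µM downward; luminescence read.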
ELG1 genotoxic: genotoxicity induction in ELG1-luciferase HEK293T cells | AID 504466 | 330,000 compounds, 1.3% hits | Potency, µM (series often up to 46 µM), without a hit: at the highest dose activity change, positive = activation, most hits filed as activators | HEK293T ELG1-luciferase reporter, luminescence, 16 h; further: % of control where 0% means no effect; nearly all actives have a fitted effect of over 60% in size
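HEK293T cells expressing luciferase-tagged ELG1 were exposed to compound or DMSO vehicle for 16 hr at 37 °C and 5% CO2. Luciferase activity was then measured with ONE-Glo after 30 min at room temperature.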
Rab9 promoter act: activates the Rab9 promoter | Potency, µM (titrated, usually from 9.22 µM), for the others: top-dose activation, negative = inhibition, most hits filed as activators | AID 485297 | 320,000 compounds, 2.8% hits | Huh7 Rab9 promoter-luciferase reporter, luminescence, 24 h; further: % of control where 0% means no effect; nearly all actives have a fitted effect of over 60% in size
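Cells were plated at 1500 per well in reduced-serum medium with 10% FBS and left 2 h. Compound in DMSO was then added for 24 h at 37 °C. Reporter signal was read by luminescence after 10 min with luciferase detection reagent.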
SMN2 splice enh: increases expression of the SMN2 splice variant; Potency, µM (top dose mostly 46.1 µM), without a hit: top-dose activity change, positive = activation, most hits filed as activators; HEK293 SMN2-luciferase splicing reporter, luminescence, 30-36 h; AID 1458; 210,000 compounds, 2.8% hits; further: % of control where 0% means no effect; nearly all actives have a fitted effect of over 55% in size
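HEK293 cells carry an SMN2 minigene-luciferase reporter in which exon 7 inclusion puts luciferase in frame. Cells were seeded at 2000 cells/well, attached for 10-12 hours, then exposed to compounds for 30-36 hours at 37C before ONE-Glo luminescence.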
NPC1 promoter act: activators of NPC1 promoter | Huh7 NPC1 promoter luciferase reporter, 24 h | Potency, µM (series often up to 9.22 µM), without a hit: at the top dose activation, most hits filed as activators | 320,000 compounds, 2.4% hits; further: % of control where 0% means no effect; nearly all actives have a fitted effect of over 60% in size
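Luminescence from an NPC1 promoter-driven luciferase reporter in stably transfected Huh7 cells was measured after 24 h compound treatment at 37 °C, followed by 10 min ambient incubation with luciferase detection reagent.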
ELG1 DNA repair: ELG1-dependent DNA repair inhibition | HEK293T ELG1-luciferase reporter, luminescence, 16 h; DNA damage induced by 5-fluorouridine | Potency, µM (top dose mostly 46.1 µM), inactives show at the top dose activity change, negative = inhibition, usual class: inhibitors | 330,000 compounds, 2.3% hits; further: on the % scale 0 is the no-effect control and ±100 the full control effect; nearly all actives have a fitted effect of over 55% in size
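Luminescence from the luciferase reporter, measured 30 min after ONE-Glo reagent at room temperature, was the read-out. Beforehand, 2,000 cells per well were exposed for 16 hr at 37 °C to 5-fluorouridine together with compound or vehicle.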
Numbers without * were called inactive; ? = inconclusive; · = no result given; [ ] = dose if it differs, or a comment. The call rests on the fitted dose curve; in most records, active means well fitted curve in the direction sought with a large enough effect; inconclusive means small, poorly fitted or top-dose-only effect, or another doubt; inactive means no such curve, though single readings can be large; an effect the other way counts as inactive or inconclusive. Potency means the concentration at half of the fitted maximal effect.

SMILES	FLuc modulator	ELG1 genotoxic	Rab9 promoter act	SMN2 splice enh	NPC1 promoter act	ELG1 DNA repair
Cc1cc(C)n2cc(COc3ccc4ccccc4c3)nc2n1	2.4µM*	?	1.1µM*	13µM*	1.8µM*	?
CCCCC(=O)Nc1ccc(C(=O)OCc2cc(=O)n3ccsc3n2)cc1	-3%	·	·	·	·	·
O=C(O)c1ccccc1NS(=O)(=O)c1ccc(NNC(=S)Nc2ccc(OC(F)F)cc2)c([N+](=O)[O-])c1	19µM*	0%	-3%	-24%	-3%	8%
O=C(COC(=O)c1ccccc1-n1cnnn1)c1ccc(Br)cc1	5.4µM*	18µM*	-1%	·	-3%	?
COc1ccc(OCc2nc3ccccc3n2Cc2ccc(C(C)(C)C)cc2)cc1	9.5µM*	·	·	11µM*	·	·
CCOC(=O)c1[nH]c2ccccc2c1NC(=O)c1ccc(OC(C)C)cc1	-4%	·	·	-15%	·	·
Cc1cc(NCc2ccccn2)n2nc(C)c(-c3ccccc3)c2n1	?	-7%	-29%	·	-11%	23µM*
COc1ccccc1N1CCN(C(=O)c2cc(-c3ccc4c(c3)OCO4)on2)CC1	?	-6%	-1%	8%	1%	2%
COC(=O)[C@@]1(Cc2ccc(OC)cc2)[C@H]2c3cc(C(=O)N(C)C)n(C)c3C[C@H]2CN1C(=O)c1ccccc1	·	·	·	25%	·	·
COC(=O)C1=C(O)/C(=C\c2ccc(OCC(=O)Nc3ccccc3)cc2)N=C1C	24µM*	3%	-2%	·	-2%	?
CCOc1ccc(NS(=O)(=O)c2c(C)nc3sc(C)c(C)n3c2=O)cc1	-3%	·	·	·	·	·
O=C(Nc1ccc(-c2cn3ccccc3n2)cc1)c1cc(Br)ccc1O	·	·	·	2%[9.22 µM]	·	·
C/C(=C\C(=O)c1ccc(C)o1)Nc1ccc(C(=O)O)cc1C	9.5µM*	11%	-4%	30%	1%	21%
Cc1ccc(-c2nn(-c3cccc(F)c3)cc2CNCc2cccnc2)o1	19µM*	-6%	1%	·	-1%	-12%
COc1ccc(CCNC(=O)c2cc([N+](=O)[O-])cc([N+](=O)[O-])c2)cc1OC	-1%	-3%	-6%	·	2%	?
c1csc(CNc2ccc3c(c2)OCCO3)c1	27µM*	8.2µM*	14%	-11%	9%	?
CCCc1nnc(NC(=S)Nc2ccccc2)s1	?	?	2.5µM*	?	?	?
Cc1cc(=O)oc2cc(OCC(=O)Nc3nccs3)ccc12	5.4µM*	10µM*	4µM*	·	2µM*	?
Cc1ccc(-c2nnc(SCC(=O)NCC3CCCO3)nc2-c2ccc(C)cc2)cc1 (stereo unspecified)	-1%	-5%	-2%	·	-3%	-13%
CCCN(CCC)S(=O)(=O)c1ccc(C(=O)N2CCn3c4c(c5cc(C)ccc53)CCCC42)cc1 (stereo unspecified)	?	·	·	-1%	·	·
Cc1cc(C)c2c(-n3cccc3)c(C(=O)O)sc2n1	2.7µM*	?	0.63µM*	?	1µM*	?
CSc1ccccc1NC(=O)CN(C)C(=O)Cc1c[nH]c2ccccc12	0%	-4%	1%	·	9%	5%
COc1ccc(NC(=O)COc2cccc3c2OC(C)(C)C3)cc1OC	4%	-4%	-13%	·	-3%	?
Cc1ccc(C(=O)Nc2ccc(F)cc2)o1	?	13%	26%	9%	23%	?
Cc1nc(-c2ccccn2)nc(N(C)c2ccccc2)c1Cl	15µM*	-9%	-2%	·	-1%	?
Cc1nc2nc(SCC(=O)NCCc3ccc(Cl)cc3)nn2c(C)c1Cc1ccccc1	-16%	·	·	-24%	·	·
CCCCn1ccnc1C(=O)c1cc(S(=O)(=O)N2CCOCC2)ccc1C	5%	-4%	-19%	-53%	-8%	6.5µM*
Cc1c(C(=O)N2C[C@@H](C)O[C@@H](C)C2)oc2c(F)cccc12	15µM*	?	?	·	?	?

Bioassay records from PubChem.
